Each structure is given as a SMILES string. About 200 (20%) of roughly 1,000 compounds were called active. No stated cut-off is given here; in the data, active means inhibition above about 55%; inactive means the rest. Only a sample is shown. Entries with a potency or affinity are not part of this list.

Here are results for 55 compounds from PubChem BioAssay AID1878 (Sanford-Burnham Center for Chemical Genomics, 2009).

For this test, the target named is Dual specificity protein phosphatase 3 (Homo sapiens) (UniProt P51452). The test is described as follows: VHR1 phosphatase inhibitors, biochemical (AID 1878). Conditions: recombinant VHR phosphatase, fluorogenic substrate; at 13.3 µM; stronger effect = higher value.
Chain of Dual specificity protein phosphatase 3 (Homo sapiens) (P51452 whole entry, looked up): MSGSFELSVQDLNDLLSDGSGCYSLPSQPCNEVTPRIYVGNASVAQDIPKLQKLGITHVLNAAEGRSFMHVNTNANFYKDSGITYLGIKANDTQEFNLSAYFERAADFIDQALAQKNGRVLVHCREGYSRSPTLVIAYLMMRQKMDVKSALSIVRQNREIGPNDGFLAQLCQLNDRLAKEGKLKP
Turning to `Cc1ccc2c(c1)N(CC(=O)NCCCN1CCCCC1)C(=O)CO2`, the inhibition – broadly, the relative decrease from the control value, in per cent – was 2.3% (inactive).

For `COc1cc(C2Nc3ccccc3NC3=C2C(=O)CC(C)(C)C3)cc(OC)c1OC` (stereo not given), the inhibition was -7.9% (inactive).

On to `COc1ccccc1NS(=O)(=O)c1ccc2oc(SC)nc2c1`, for which the inhibition is -3.1% (inactive).

As for `COCCn1c(SCC(=O)N2CCCC(C)C2)nnc1-c1ccco1` (stereo not given), the inhibition was -3.4% (inactive).

With `CCc1cc2c(C)ccc(C)c2nc1SCC(=O)Nc1c[nH]c(=O)[nH]c1=O`, the inhibition is 27.1% (inactive).

For `COC(=O)c1ccc(CNC(=O)C2CCC(=O)N(Cc3ccccn3)C2)cc1` (stereo not given), the inhibition is -6% (inactive).

Turning to `COC(=O)C1=CN(Cc2ccc(OC)cc2)C=C(C(=O)OC)C1c1ccc(O)c(OC)c1`, the inhibition was 8.4% (inactive).

Consider `O=C(NC1CC2CCC(C1)N2Cc1ccccc1)c1ccccc1Br` (stereo not given), for which the inhibition was -2.7% (inactive).

With `CCc1ccccc1S(=O)(=O)c1c(C)cc(C)nc1Cl`, the inhibition was -1.3% (inactive).

For `CCCOc1ccc(-c2c(C(=O)N/N=C/c3cccnc3)nnn2-c2nonc2N)cc1`, the inhibition was 96.5% (active).

Turning to `O/N=C/c1ccc2cccc(OCc3ccccc3)c2n1`, the inhibition is -5.4% (inactive).

Turning to `CCC(=O)N1c2ccc(S(=O)(=O)NCCc3ccc(C)cc3)cc2CC1C` (stereo not given), the inhibition is 7.9% (inactive).

In the case of `COc1ccc(CC(=O)N/N=C(\C)CC(=O)Nc2ccc(N(C)C)cc2)cc1`, the inhibition was -12.6% (inactive).

For the compound `CCC(=O)N1CCc2cc(S(=O)(=O)CCC(=O)NCc3ccc(OC)cc3)ccc21`, the inhibition is 20% (inactive).

On to `Cc1c(NC(=O)c2ccc(Cl)c(S(=O)(=O)N3CCCCC3)c2)c(=O)n(-c2ccccc2)n1C`, for which the inhibition is -10.6% (inactive).

For the compound `CCN(C(=O)c1ccc(S(=O)(=O)N(C)C)cc1)C(C)C(=O)Nc1ccc(C)cc1` (stereo not given), the inhibition was 5.9% (inactive).

For `COc1ccccc1CCNC(=O)c1cc(-c2ccncc2)nc2ccc(Br)cc12`, the inhibition is 70.1% (active).

For the compound `CC1CC(C)CN(CCCNC(=O)Cn2cccc2C(=O)c2ccccc2)C1` (stereo not given), the inhibition is -12.8% (inactive).

Turning to `Cc1ccc(N=C2C(=O)Nc3c(C)cccc32)cc1`, the inhibition was -18.2% (inactive).

With `CCC(=O)N1CCN(c2ccc(NC(=O)c3ccc(N4CCOCC4)c([N+](=O)[O-])c3)cc2)CC1`, the inhibition was -6.9% (inactive).

Consider `Cc1nc(C)c(C(=O)Nc2cccc(C)c2C)s1`, for which the inhibition was 32.5% (inactive).

As for `CCOc1ccccc1CN1CCC(n2nccc2NC(=O)C2CCCC2)CC1`, the inhibition is -19.2% (inactive).

Turning to `CCC1CCCCN1CCCNC(=O)c1ccc(CS(=O)(=O)c2ccccc2C)o1` (stereo not given), the inhibition is -7.8% (inactive).

As to `CC(C)OCCCNC(=S)Nc1ccc(S(N)(=O)=O)cc1`, the inhibition was 54.9% (active).

For `Cc1ccc(NC(=O)CN2C(=O)S/C(=C/c3ccc(-c4cccc(C(=O)O)c4)o3)C2=O)cc1`, the inhibition is 93.9% (active).

Consider `CCOc1ccc(-c2cc(C(=O)NCCCN3CCCC3)c3ccccc3n2)cc1`, for which the inhibition was -16.4% (inactive).

With `COc1ccc(Cn2c(-c3ccc(C)cc3)nc3c(c(=O)c4ccccc4n3C)c2=O)cc1`, the inhibition was 85.9% (active).

Regarding `O=C(O)CCCCC1CCSS1` (stereo not given), the inhibition is 97.7% (active).

Regarding `COC(=O)c1ccc(CN2CCCC(CNC(=O)Cc3ccc(OC)cc3)C2)cc1` (stereo not given), the inhibition is -1% (inactive).

Take `CCc1nn(CC(=O)NCCCN(C)C2CCCCC2)c(=O)c2cc3occc3n12`: the inhibition is 7.4% (inactive).

Consider `CC1(C)CC(NS(=O)(=O)c2ccc(C(C)(C)C)cc2)CC(C)(C)N1`, for which the inhibition was 6.7% (inactive).

As to `Oc1ccc(N2CCN(Cc3nc4ccccc4[nH]3)CC2)cc1`, the inhibition is -15.2% (inactive).

Regarding `CN(Cc1ccccn1)C(=O)C1CCC(=O)N(CCc2ccc(Cl)cc2)C1` (stereo not given), the inhibition was -11.4% (inactive).

As to `O=C(Nc1ccc2oc(-c3cccnc3)nc2c1)c1ccc2c(c1)OCCO2`, the inhibition was 62.5% (active).

As for `COc1cc(NC(=O)CCc2nnc3ccc(N4CCCCC4)nn23)cc(OC)c1OC`, the inhibition is -6.5% (inactive).

With `CCN(CC)CCCNc1oc(-c2ccccc2[N+](=O)[O-])nc1C#N`, the inhibition was 22.5% (inactive).

Take `CC(C)(C)CN1CCN(Cc2c[nH]c3ccccc23)CC1CCO` (stereo not given): the inhibition is -9.5% (inactive).

For `CCn1c2ccccc2c2n[nH]c(=S)nc21`, the inhibition was -2.6% (inactive).

In the case of `O=C(O)c1ccc(N2C(=O)/C(=C/c3ccc(-c4ccc([N+](=O)[O-])cc4)o3)C=C2c2ccccc2)cc1`, the inhibition was 99% (active).

With `CC(=O)NCCc1nc2cc(NC(=O)c3ccc([N+](=O)[O-])cc3)ccc2n1C`, the inhibition is -5.3% (inactive).

With `Cc1cc(O)c(C=Nc2ccc(N3CCOCC3)cc2)c(C)c1Cl`, the inhibition was 0.1% (inactive).

Consider `Cc1ccc(NC(=O)C(=O)NCc2ccc(/C=N/NC(=O)c3c(C)nc4ccccn34)o2)cc1`, for which the inhibition was 18.4% (inactive).

`COc1cccc(-c2cc(C(=O)N3CCc4ccccc4C3)[nH]n2)c1`: the inhibition was 6.6% (inactive).

For `O=C(NC(=O)c1ccccc1)Nc1ccccc1`, the inhibition is 2.5% (inactive).

Turning to `CS(=O)(=O)NN1C(=O)c2ccccc2NC1c1ccccc1F` (stereo not given), the inhibition is -7.9% (inactive).

As to `CC1=CC(=C2C=CC(=O)C=C2)C=C(C)N1C`, the inhibition was 4.7% (inactive).

For the compound `NC(=S)N=Nc1ccc(NN=C(N)N)cc1`, the inhibition was 40.2% (inactive).

As to `CN(CCCNC(=O)CCc1cn(C)c2ccccc12)C1CCCCC1`, the inhibition is -3.3% (inactive).

With `COc1ccc(-c2cc3nc4ccccc4n3c(N)c2C#N)cc1`, the inhibition was 95.4% (active).

On to `COc1ccc(NC2CCCN(C(=O)c3ccc(CSC)o3)C2)cc1OC` (stereo not given), for which the inhibition was 20.5% (inactive).

On to `O=C(CSc1nc2ccccc2n1CCc1ccccc1)c1ccc(O)c(O)c1`, for which the inhibition is 98.7% (active).

For `Cc1ccc(Cn2c(N3CCNCC3)nc3c2c(=O)[nH]c(=O)n3C)cc1`, the inhibition was 3.7% (inactive).

On to `Cc1ccc(NC(=O)CNC(=O)N2CC(=O)Nc3ccccc32)cc1F`, for which the inhibition is 15.4% (inactive).

As for `CCOc1ccc(C(=O)N2CCC3(CC2)NCCc2[nH]cnc23)cc1`, the inhibition is -8.9% (inactive).

Take `Cc1ccc(CNS(=O)(=O)c2c(C)[nH]c(=O)[nH]c2=O)cc1`: the inhibition is -4.8% (inactive).
